Results taken from PubChem BioAssay (Tox21).
Results filed as inconclusive are left out. Activity calls are given as the source filed them. Unless noted, calls come from the whole dose curve.

Key:
[1] = Nuclear factor erythroid 2-related factor 2/antioxidant responsive element (Nrf2/ARE) small molecule agonists: luciferase reporter gene qHTS assay in human keratinocytes (AID 1919969); note: nearly all actives have a fitted effect of over 35% in size; note: potency is the fitted concentration of half-maximal effect
[2] = target: Gonadotropin-releasing hormone receptor (Homo sapiens) (UniProt P30968); assay: Human gonadotropin-releasing hormone receptor (GnRHR) small molecule agonists, calcium flux assay in GnRHR-HEK293 cells (AID 1920063); note: nearly all actives have a fitted effect of over 35% in size
Procedure, shortened: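 Fluorescence kinetics (480 nm excitation, 540 nm emission; 3 min, 1 s steps) report calcium mobilisation in human GnRHR-HEK293 cells in agonist mode. Dye incubation: 1 h, 37 C.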

[3] = target: KiSS-1 receptor (Homo sapiens) (UniProt Q969F8); assay: Human kisspeptin (KISS1R) small molecule agonists, calcium flux assay in KISS1R-HEK293 cells (AID 1920064; active = well fitted activation curve with a large enough effect in the repeat runs)
Procedure, shortened: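 Measures KISS1R agonism through calcium-sensitive dye fluorescence in stably transfected HEK293 cells, read for 3 min after pin-tool compound delivery; 15-point titrations in triplicate.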

[4] = G protein-coupled receptor (GPCR) small molecule agonists, calcium flux assay: HEK293 wild type cell line counter screen (AID 1920065)
Procedure, shortened: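 Readout: fluorescence at 480 nm excitation/540 nm emission, sampled at 1 s intervals for 3 min. Cells had been cultured 18 h, then dye-loaded 1 h at 37 C before compound or ATP addition.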

[5] = p53 small molecule agonists, cell-based qHTS assay with human liver microsomes (AID 1963577)
Procedure, shortened: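 p53RE-bla cells, 4,000/well, compound added after 5 h, with human liver microsomes 0.5 mg/mL and NADPH 0.5 mg/mL final; 16 h at 37 C, then LiveBLAzer 2 h RT, fluorescence.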

[6] = p53 small molecule agonists, cell-based qHTS assay with rat liver microsomes (AID 1963578)
Procedure, shortened: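 p53RE-bla cells, 4,000/well, pre-incubated 5 h, then given compounds plus rat liver microsomes (0.5 mg/mL final) and NADPH (0.5 mg/mL final). Incubation 16 h at 37 C; beta-lactamase reporter read by LiveBLAzer fluorescence after 2 h at room temperature.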

[7] = p53 small molecule agonists, cell-based qHTS assay with human liver microsomes: qHTS cell viability counter screen (AID 1963579); note: nearly all actives have a fitted effect of over 45% in size
Procedure, shortened: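 p53RE-bla cells, 4,000/well, dosed 5 hours after plating, with human liver microsomes (0.5 mg/mL final) plus NADPH (0.5 mg/mL final), 16 hours at 37 C. Viability read as CellTiter-Glo luminescence after 30 min at room temperature.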

[8] = p53 small molecule agonists, cell-based qHTS assay with rat liver microsomes: qHTS cell viability counter screen (AID 1963580); note: nearly all actives have a fitted effect of over 45% in size
Procedure, shortened: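 HCT-116 p53RE-bla, 4,000 cells/well, 5 h pre-incubation; cpd + rat liver microsomes 0.5 mg/mL + NADPH 0.5 mg/mL (final); 16 h, 37 C; CellTiter-Glo, 30 min RT; luminescence.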

[9] = target: Muscarinic acetylcholine receptor M1 (Homo sapiens) (UniProt P11229); assay: Cholinergic receptor muscarinic 1 (CHRM1) small molecule antagonists, cell-based qHTS assay (AID 1963588); note: nearly all actives have a fitted effect of over 40% in size; note: potency is the fitted concentration of half-maximal effect
Procedure, shortened: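 CHRM1-CHO calcium-flux assay, antagonist mode. Cells were seeded 18 h, dye-loaded 1 h at 37 C and given compound for 5 min at RT, then acetylcholine was added at 50nM. FDSS fluorescence was read 3 min; 15 concentrations, three runs.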

[10] = target: Muscarinic acetylcholine receptor M1 (Homo sapiens) (UniProt P11229); assay: Cholinergic receptor muscarinic 1 (CHRM1) small molecule agonists, cell-based qHTS assay (AID 1963589); note: nearly all actives have a fitted effect of over 35% in size
Procedure, shortened: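 Each compound was tested at 15 concentrations across three independent runs on dye-loaded CHO cells stably expressing human CHRM1, reading intracellular calcium fluorescence kinetically at 1 sec intervals.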

[11] = cAMP Responsive Elements (CRE) small molecule agonists, cell-based qHTS assay (AID 1963590)
Procedure, shortened: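 Cell line: CRE-bla HEK 293T; medium DMEM/10% dialyzed FBS/0.1 mM NEAA/1 mM pyruvate/25 mM HEPES; 3 h compound exposure; beta-lactamase FRET readout after 2 h substrate loading at RT.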

[12] = cAMP Responsive Elements (CRE) small molecule antagonists, cell-based qHTS assay (AID 1963591; active = well fitted inhibition curve with a large enough effect in the signal ratio in the repeat runs, not every such curve was filed as active; the % refers to the signal ratio)
Procedure, shortened: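 Inhibition of NKH477-driven (0.25 uM final) CRE-beta-lactamase signal in HEK293T cells, 3 h compound exposure at 37 °C, detected by FRET substrate fluorescence.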

[13] = target: Beta-2 adrenergic receptor (Homo sapiens) (UniProt P07550); assay: Adrenergic beta2 receptor (ADRB2) small molecule antagonists, cell-based qHTS assay (AID 1963592); note: series mostly up to about 92 µM; nearly all actives have a fitted effect of over 50% in size
Procedure, shortened: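 Cells (CHO, stable ADRB2 overexpression) incubated 18-20hr at 37C; compounds added from DMSO; agonist mix (1nM isoproterenol, 100uM IBMX, 25uM Ro-20-1724) added; 0.5hr RT; d2-cAMP and anti-cAMP-cryptate added; 1hr RT; 665/615 nm read.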

[14] = target: Beta-2 adrenergic receptor (Homo sapiens) (UniProt P07550); assay: Adrenergic beta2 receptor (ADRB2) small molecule agonists, cell-based qHTS assay (AID 1963593);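 note: CHO cells stably overexpressing human ADRB2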
Procedure, shortened: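 CHO cells stably over-expressing ADRB2 were plated overnight at 37C, then dosed with compounds plus a stimulation mix containing 100uM IBMX and 25uM Ro-20-1724 for 0.5hr at room temperature. cAMP was measured by HTRF competition, 1hr.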

[15] = target: D(2) dopamine receptor (Homo sapiens) (UniProt P14416); assay: Dopamine D2 receptor (DRD2) small molecule antagonists, cell-based qHTS assay (AID 1963595; active = well fitted inhibition curve with a large enough effect in the signal ratio in the repeat runs, with a control signal flat; the % refers to the signal ratio)
Procedure, shortened: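 Human DRD2 antagonist qHTS measuring cAMP by HTRF. The cells are exposed to compound for 10 min, then to NKH477 (200 nM) and quinpirole (12 nM) for 30 min at RT, with Ro20-1724 (0.1 mM) present throughout.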

[16] = p53 small molecule agonists, cell-based qHTS assay: qHTS cell viability counter screen (AID 1963581); note: nearly all actives have a fitted effect of over 45% in size
Procedure, shortened: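 In the same plates used for the p53 bla reporter, HCT-116 cells given compounds for 16 h at 37 C received CellTiter-Glo; luminescence was recorded 30 min later at room temperature.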

[17] = target: D(2) dopamine receptor (Homo sapiens) (UniProt P14416); assay: Dopamine D2 receptor (DRD2) small molecule agonists, cell-based qHTS assay (AID 1963594); note: nearly all actives have a fitted effect of over 35% in size
Procedure, shortened: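 cAMP accumulation in DRD2-HEK293 cells measured by HTRF after 1 h detection; compounds added 10 min before NKH477 (200nM […]) forskolin-analogue stimulation, 30 min at room temperature, with Ro20-1724 present at 0.1 mM final.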

[18] = p53 small molecule agonists, cell-based qHTS assay (AID 1963582; active = well fitted activation curve with a large enough effect in the signal ratio in the repeat runs, not every such curve was filed as active; the % refers to the signal ratio)
Procedure, shortened: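 Compounds are pin-transferred in DMSO onto p53RE-bla cells and incubated 16 h at 37 C. The B/G FRET beta-lactamase substrate is then applied for 2 h at RT and fluorescence recorded.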

[19] = target: 5-hydroxytryptamine receptor 2A (Homo sapiens) (UniProt P28223); assay: 5-hydroxytryptamine receptor 2A (HTR2A) small molecule antagonists, cell-based qHTS assay (AID 1963586); note: nearly all actives have a fitted effect of over 45% in size
Procedure, shortened: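 Antagonist-mode intracellular calcium assay: DOI (4 nM) added after 5 min compound pre-incubation at room temperature to dye-loaded HTR2A-CHO cells. Fluorescence followed for 3 min, sampled every second.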

[20] = target: 5-hydroxytryptamine receptor 2A (Homo sapiens) (UniProt P28223); assay: 5-hydroxytryptamine receptor 2A (HTR2A) small molecule agonists, cell-based qHTS assay (AID 1963587); note: nearly all actives have a fitted effect of over 30% in size
Procedure, shortened: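 Kinetic calcium-flux fluorescence (2 min, 1 sec intervals) after compound addition in agonist mode. HTR2A-CHO cells were cultured 18 h, then dye-loaded 1 h at 37 C.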

Measured: Potency

5-hydroxytryptamine receptor 2A (Homo sapiens), sequence (P28223 whole entry, looked up): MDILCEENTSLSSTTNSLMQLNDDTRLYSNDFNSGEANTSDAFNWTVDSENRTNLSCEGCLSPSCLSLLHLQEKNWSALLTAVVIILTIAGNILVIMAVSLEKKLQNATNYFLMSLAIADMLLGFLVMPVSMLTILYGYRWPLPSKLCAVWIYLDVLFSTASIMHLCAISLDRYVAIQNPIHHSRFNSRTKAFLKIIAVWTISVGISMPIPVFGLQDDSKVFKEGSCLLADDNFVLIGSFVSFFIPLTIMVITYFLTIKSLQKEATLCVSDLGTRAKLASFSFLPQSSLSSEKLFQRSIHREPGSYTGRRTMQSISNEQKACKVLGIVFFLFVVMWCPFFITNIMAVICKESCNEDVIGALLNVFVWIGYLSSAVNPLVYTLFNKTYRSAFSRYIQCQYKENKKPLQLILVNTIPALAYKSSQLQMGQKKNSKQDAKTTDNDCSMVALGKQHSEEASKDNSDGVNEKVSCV
D(2) dopamine receptor (Homo sapiens), sequence (P14416 whole entry, looked up): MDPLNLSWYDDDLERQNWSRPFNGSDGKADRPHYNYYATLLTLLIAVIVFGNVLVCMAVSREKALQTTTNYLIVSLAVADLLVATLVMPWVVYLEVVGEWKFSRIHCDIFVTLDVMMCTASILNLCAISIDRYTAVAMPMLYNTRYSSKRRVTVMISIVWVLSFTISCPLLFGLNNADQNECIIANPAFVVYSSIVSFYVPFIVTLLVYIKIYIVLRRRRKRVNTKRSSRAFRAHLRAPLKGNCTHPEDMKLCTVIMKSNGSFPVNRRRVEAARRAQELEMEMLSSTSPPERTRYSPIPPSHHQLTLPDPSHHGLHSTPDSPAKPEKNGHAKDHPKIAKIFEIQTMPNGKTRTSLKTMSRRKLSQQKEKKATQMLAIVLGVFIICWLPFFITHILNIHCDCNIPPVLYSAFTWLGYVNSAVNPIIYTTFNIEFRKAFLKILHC
Beta-2 adrenergic receptor (Homo sapiens), sequence (P07550 whole entry, looked up): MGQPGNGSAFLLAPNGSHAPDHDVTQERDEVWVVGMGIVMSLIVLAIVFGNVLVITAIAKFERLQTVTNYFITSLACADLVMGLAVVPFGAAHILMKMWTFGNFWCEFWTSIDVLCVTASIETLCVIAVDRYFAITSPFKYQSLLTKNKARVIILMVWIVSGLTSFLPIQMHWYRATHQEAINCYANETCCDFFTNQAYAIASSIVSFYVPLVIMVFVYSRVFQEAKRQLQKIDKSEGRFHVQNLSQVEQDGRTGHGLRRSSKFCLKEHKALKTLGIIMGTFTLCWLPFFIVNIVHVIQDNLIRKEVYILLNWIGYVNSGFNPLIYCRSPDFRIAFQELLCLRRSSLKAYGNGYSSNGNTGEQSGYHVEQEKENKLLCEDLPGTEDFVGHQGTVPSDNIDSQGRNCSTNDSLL
KiSS-1 receptor (Homo sapiens), sequence (Q969F8 whole entry, looked up): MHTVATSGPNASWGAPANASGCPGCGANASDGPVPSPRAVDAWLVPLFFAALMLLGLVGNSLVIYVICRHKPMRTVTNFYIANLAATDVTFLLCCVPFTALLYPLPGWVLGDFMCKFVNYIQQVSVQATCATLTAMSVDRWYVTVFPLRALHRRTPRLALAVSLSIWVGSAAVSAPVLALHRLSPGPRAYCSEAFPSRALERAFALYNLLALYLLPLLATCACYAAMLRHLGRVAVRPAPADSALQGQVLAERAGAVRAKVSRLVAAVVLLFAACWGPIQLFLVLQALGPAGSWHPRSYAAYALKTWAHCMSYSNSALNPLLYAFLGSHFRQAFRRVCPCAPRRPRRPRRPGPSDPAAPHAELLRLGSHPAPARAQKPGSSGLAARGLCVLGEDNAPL
Gonadotropin-releasing hormone receptor (Homo sapiens), sequence (P30968 whole entry, looked up): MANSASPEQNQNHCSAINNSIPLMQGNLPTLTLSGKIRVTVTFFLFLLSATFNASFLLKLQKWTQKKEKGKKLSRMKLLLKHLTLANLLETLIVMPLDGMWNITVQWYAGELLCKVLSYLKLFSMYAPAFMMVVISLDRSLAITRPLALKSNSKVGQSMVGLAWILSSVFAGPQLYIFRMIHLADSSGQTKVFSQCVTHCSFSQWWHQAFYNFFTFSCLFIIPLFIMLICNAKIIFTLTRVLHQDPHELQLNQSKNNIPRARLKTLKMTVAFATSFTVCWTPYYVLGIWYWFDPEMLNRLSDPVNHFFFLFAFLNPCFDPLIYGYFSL
Muscarinic acetylcholine receptor M1 (Homo sapiens), sequence (P11229 whole entry, looked up): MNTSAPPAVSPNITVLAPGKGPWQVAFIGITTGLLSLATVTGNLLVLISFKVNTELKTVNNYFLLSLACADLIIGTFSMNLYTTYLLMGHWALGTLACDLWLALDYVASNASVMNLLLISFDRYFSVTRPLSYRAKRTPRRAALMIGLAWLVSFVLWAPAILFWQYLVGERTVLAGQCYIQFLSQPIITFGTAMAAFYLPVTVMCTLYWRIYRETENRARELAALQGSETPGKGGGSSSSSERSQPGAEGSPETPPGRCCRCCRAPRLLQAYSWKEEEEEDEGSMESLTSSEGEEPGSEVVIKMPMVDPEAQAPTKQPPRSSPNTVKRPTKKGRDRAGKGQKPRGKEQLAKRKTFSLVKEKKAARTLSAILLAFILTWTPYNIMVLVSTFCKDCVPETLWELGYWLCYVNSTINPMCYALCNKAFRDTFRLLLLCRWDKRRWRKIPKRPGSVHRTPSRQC

CCCCCCCCCCCCCCNCCO
active: [1] 13.3 µM
not listed: [16] | [17] | [18] | [19] | [20]
inactive: all other assays above

NS(=O)(=O)c1cc(C2(O)NC(=O)c3ccccc32)ccc1Cl (configuration not stated)
not listed: [9] | [10] | [18] | [19] | [20]
inactive: all other assays above

C[C@H](N)C(=O)N[C@@H](C)C(=O)NC1[C@H]2CN(c3nc4c(cc3F)c(=O)c(C(=O)O)cn4-c3ccc(F)cc3F)C[C@@H]12 (some centres not stated)
not listed: [11] | [12] | [14] | [16] | [17] | [19] | [20]
inactive: all other assays above

Cc1cc(=O)oc2cc(O[C@@H]3SC[C@@H](O)[C@H](O)[C@H]3O)ccc12
not listed: [8] | [11] | [14]
inactive: all other assays above

CN(C)Cc1ccccc1
not listed: [11] | [13] | [16]
inactive: all other assays above

CC(CCl)OC(C)CCl (configuration not stated)
not listed: [8] | [12] | [14] | [16] | [19]
inactive: all other assays above

NC(=O)N(O)[C@@H]1C=C[C@H](Oc2cccc(Oc3ccc(F)cc3)c2)C1
active: [1] 61.1 µM
not listed: [7] | [11] | [12] | [14] | [17] | [18]
inactive: all other assays above

CCCCc1nc2cccnc2n1Cc1ccc(-c2ccccc2-c2nnn[nH]2)cc1
not listed: [11] | [12] | [13] | [14] | [17] | [18] | [20]
inactive: all other assays above

COC(=O)C1=C(C)NC(C)=C(C(=O)OCCN2CCN(C(c3ccccc3)c3ccccc3)CC2)C1c1cccc([N+](=O)[O-])c1 (configuration not stated)
not listed: [7] | [10] | [11] | [17] | [18] | [19]
inactive: all other assays above

CCOC(=O)c1ccc(OC(=O)CCCCCN=C(N)N)cc1
active: [9] 7.29 µM
not listed: [8] | [15] | [19]
inactive: all other assays above

CCOC(=O)OC(C)OC1=C(C(=O)Nc2ccccn2)N(C)S(=O)(=O)c2ccccc21 (configuration not stated)
not listed: [8] | [9] | [10] | [15] | [18] | [19] | [20]
inactive: all other assays above

CCN(CC)C(=O)/C(C#N)=C/c1cc(O)c(O)c([N+](=O)[O-])c1
not listed: [11] | [12] | [14] | [16] | [17] | [18] | [19]
inactive: all other assays above

CC1=CC(=O)CC(C)(C)C1(O)/C=C/C(C)=C\C(=O)O (configuration not stated)
not listed: [10] | [12] | [14] | [16]
inactive: all other assays above

OC[C@@H](O)[C@H](O)[C@@H](O)[C@@H](O)CO
not listed: [8] | [9] | [10] | [11] | [12] | [15] | [19] | [20]
inactive: all other assays above

Clc1ccnc(Cl)n1
active: [1] 69.6 µM
not listed: [8] | [14]
inactive: all other assays above

CCCCC(CC)CN1C(=O)C2C3C=CC(C3)C2C1=O (configuration not stated)
active: [1] 54.5 µM
not listed: [9] | [11] | [12] | [13] | [17] | [18]
inactive: all other assays above

CN(CCOc1ccc(NS(C)(=O)=O)cc1)CCc1ccc(NS(C)(=O)=O)cc1
active: [9] 8.18 µM
not listed: [7] | [14] | [15] | [18]
inactive: all other assays above
